# Hits are enriched below; roughly 1.4% of the tested compounds scored in any of these assays.
# A3A deaminase – APOBEC3A ssDNA deaminase inhibitors, primary screen, selectivity assay for APOBEC3G inhibitor project, biochemical, FAM/TAMRA oligo cleavage fluorescence; recombinant A3A, FAM/TAMRA ssDNA deamination fluorescence; DNA dC->dU-editing enzyme APOBEC-3A (Homo sapiens), P31941; inhibition, % at 20 µM; 330,000 compounds, 0.41% hits;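 active = at least 40% inhibition at 20 µM here, with at most 30% in a related deaminase screen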;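 also: plate controls were A3A with DMSO for no effect and wells lacking A3A enzyme for full effect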
# FAS-TE inh – FAS thioesterase domain inhibitors, primary screen, biochemical, fluorescence intensity, uHTS | Fatty acid synthase (Homo sapiens), P49327 | recombinant FAS-TE, OMFH fluorogenic substrate, fluorescence endpoint | inhibition, % at 15 µM | 360,000 compounds, 0.67% hits | AID 602261, 2012;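 active = compounds whose normalised, plate-corrected inhibition of enzyme fluorescence in the single-dose primary screen is 50% or more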;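 also: 0% = DMSO with enzyme and 100% = substrate without enzyme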
# Target sequence (P49327 whole entry, looked up, the tested form may be a part): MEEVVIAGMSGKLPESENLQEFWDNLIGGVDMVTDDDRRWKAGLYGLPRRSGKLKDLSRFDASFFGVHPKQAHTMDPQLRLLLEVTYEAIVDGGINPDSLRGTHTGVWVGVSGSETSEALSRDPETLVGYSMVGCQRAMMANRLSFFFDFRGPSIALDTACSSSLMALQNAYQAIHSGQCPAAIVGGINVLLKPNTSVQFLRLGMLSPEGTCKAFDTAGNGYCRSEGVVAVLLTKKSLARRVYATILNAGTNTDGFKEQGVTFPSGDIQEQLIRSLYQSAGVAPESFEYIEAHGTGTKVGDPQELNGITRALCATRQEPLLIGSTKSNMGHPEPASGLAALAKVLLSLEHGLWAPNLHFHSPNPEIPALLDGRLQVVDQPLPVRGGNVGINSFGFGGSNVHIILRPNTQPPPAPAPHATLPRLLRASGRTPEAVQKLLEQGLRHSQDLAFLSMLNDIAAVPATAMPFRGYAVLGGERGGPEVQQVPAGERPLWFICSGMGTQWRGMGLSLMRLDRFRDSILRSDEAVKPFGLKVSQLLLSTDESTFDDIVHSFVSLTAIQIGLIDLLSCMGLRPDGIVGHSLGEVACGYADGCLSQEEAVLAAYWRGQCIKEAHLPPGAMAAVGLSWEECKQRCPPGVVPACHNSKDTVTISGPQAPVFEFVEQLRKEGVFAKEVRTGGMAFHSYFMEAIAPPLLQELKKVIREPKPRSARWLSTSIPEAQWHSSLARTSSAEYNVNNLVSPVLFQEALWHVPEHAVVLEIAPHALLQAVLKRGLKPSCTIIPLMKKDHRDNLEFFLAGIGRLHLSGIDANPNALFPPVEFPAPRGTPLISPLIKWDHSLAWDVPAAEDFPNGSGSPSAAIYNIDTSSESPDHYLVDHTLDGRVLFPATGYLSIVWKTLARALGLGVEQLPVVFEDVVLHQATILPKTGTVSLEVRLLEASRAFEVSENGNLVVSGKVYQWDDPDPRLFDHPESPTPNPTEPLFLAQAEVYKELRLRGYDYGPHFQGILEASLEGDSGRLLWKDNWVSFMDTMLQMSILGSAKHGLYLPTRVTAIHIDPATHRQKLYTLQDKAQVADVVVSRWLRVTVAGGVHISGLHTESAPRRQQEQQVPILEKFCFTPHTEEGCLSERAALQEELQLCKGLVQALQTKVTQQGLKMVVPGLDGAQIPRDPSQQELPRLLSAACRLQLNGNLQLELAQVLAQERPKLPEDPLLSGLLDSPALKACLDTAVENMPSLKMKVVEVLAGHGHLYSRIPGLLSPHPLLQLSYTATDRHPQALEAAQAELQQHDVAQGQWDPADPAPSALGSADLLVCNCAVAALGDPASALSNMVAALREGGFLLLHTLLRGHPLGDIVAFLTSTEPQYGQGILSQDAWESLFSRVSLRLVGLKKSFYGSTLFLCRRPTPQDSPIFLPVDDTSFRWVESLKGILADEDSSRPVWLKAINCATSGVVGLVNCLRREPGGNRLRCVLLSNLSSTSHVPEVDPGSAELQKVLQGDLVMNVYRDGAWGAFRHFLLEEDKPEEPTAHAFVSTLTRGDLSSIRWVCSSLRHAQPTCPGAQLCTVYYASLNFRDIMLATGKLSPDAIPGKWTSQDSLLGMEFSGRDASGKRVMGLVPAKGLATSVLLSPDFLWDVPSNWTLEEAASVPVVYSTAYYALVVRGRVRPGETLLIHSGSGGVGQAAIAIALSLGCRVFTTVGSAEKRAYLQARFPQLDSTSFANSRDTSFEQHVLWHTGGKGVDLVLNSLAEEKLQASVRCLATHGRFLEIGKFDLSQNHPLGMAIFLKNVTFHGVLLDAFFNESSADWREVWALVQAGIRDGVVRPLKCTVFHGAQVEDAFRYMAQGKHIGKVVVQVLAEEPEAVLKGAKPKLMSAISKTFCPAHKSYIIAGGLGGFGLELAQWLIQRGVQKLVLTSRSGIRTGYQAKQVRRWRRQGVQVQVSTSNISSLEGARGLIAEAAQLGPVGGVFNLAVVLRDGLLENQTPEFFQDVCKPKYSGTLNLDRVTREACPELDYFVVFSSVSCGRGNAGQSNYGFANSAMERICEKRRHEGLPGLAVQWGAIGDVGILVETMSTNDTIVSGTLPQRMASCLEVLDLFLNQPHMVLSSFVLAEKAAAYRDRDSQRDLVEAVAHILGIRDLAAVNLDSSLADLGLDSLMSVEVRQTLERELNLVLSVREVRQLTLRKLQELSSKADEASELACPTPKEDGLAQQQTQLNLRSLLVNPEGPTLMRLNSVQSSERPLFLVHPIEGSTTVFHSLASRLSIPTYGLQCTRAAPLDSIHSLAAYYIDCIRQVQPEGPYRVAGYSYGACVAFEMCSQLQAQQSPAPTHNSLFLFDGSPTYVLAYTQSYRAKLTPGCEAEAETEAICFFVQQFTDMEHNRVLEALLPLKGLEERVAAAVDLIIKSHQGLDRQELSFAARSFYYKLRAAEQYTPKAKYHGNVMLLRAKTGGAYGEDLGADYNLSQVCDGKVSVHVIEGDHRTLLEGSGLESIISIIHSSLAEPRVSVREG
# NPR1 activator – GC-A stimulated cGMP production enhancers – HEK293 GC-A cells, cGMP TR-FRET, EC30 ANP, primary screen | Atrial natriuretic peptide receptor 1 (Homo sapiens), P16066 | 0% at EC30 ANP, 100% saturating ANP | activation, % at 10 µM | 370,000 compounds, 0.14% hits; in the data active = activation above about 40%
# NPR2 activator – human GC-B receptor activators, primary screen, HEK293 GC-B cells, cGMP TR-FRET, EC30 CNP. Atrial natriuretic peptide receptor 2 (Homo sapiens), P20594. 0% at EC30 CNP, 100% saturating CNP. activation, % at 10 µM. 370,000 compounds, 0.11% hits. AID 1920062, 2024;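 active = activation at 10 µM reaching about 35% in either raw or pattern-adjusted values, limit read from the data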
# APOBEC3G inh – APOBEC3G DNA deaminase inhibitors, primary screen, biochemical, fluorescence, single-stranded DNA substrate, uHTS. inhibition, % at 20 µM. DNA dC->dU-editing enzyme APOBEC-3G (Homo sapiens), Q9HC16. recombinant A3G, ssDNA deamination FAM/TAMRA fluorescence. 330,000 compounds, 0.28% hits;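 active = inhibition of at least 40% at 20 µM, with no more than 30% in the related APOBEC3A deaminase screen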;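 also: plate controls were DMSO wells with A3G for no effect and wells lacking A3G enzyme for full effect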
# FAS-TE conf – FAS thioesterase domain inhibitors, confirmation, biochemical, fluorescence intensity, single concentration; shares compounds with FAS-TE inh; recombinant FAS-TE, OMFH fluorogenic substrate; 2,300 compounds, 45% hits; AID 624325, 2012; inhibition, % at 15 µM;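 active = compounds inhibiting the enzyme by at least 50% at 15 µM in any one of the replicates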;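 also: 0% = enzyme with DMSO only and 100% = wells lacking enzyme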
# Numbers without * were called inactive; . = no result given.
SMILES,A3A deaminase,FAS-TE inh,NPR1 activator,NPR2 activator,APOBEC3G inh,FAS-TE conf
CCc1ccc(C(=O)COC(=O)c2cc([N+](=O)[O-])ccc2NCCO)cc1,-1,84*,7,3,-1,73*
N#Cc1c(NC(=O)CSc2ncccn2)oc(-c2ccccc2)c1-c1ccccc1,9,14,-3,-4,5,.
CCN1C(=O)[C@H]2[C@@H](c3ccc(C)cc3)N3C(=O)N(c4cccc(Cl)c4)C(=O)[C@@]3(CC)[C@H]2C1=O,-4,-3,-1,-2,-5,.
CC(C)(C)c1ccc(/C=C2\CCn3c2nc2cc(C(=O)O)ccc2c3=O)cc1,-3,84*,.,.,-9,88*
O=C(Nc1nc2ccccc2s1)c1ccc(N2CCCCC2)c([N+](=O)[O-])c1,-1,54*,2,-9,-6,3
COc1ccc(S(=O)(=O)N2CCCCC2)cc1NC(=O)c1cccc(S(=O)(=O)N2CC(C)OC(C)C2)c1 (stereo not drawn),.,65*,0,8,.,36
Cc1ccc(NC(=O)C2CCN(S(=O)(=O)c3cccs3)CC2)cc1C,-3,3,.,.,-5,.
COc1ccc(C(=O)N2CCN(Cc3ccccc3)CC2)cc1[N+](=O)[O-],-5,1,2,1,-8,.
CC(C)C(=O)N1CCC(Oc2cccnc2)CC1,.,.,3,0,.,.
CCOC1=C2CN(S(=O)(=O)c3ccc(C)cc3)[C@H](c3cccs3)C[C@H]2n2c(=O)n(-c3ccccc3)c(=O)n2C1,.,49,1,-3,.,.
COc1ccc2c(c1)[C@H]1[C@H](CO2)[C@H](c2ccccc2)[C@]2(C)C(=O)Nc3ccc(Cl)cc3C(=O)N12,.,86*,-4,0,.,39
Fc1ccc(Cn2ccc3ccc(-c4ccc5ccn(Cc6ccc(F)cc6F)c5c4)cc32)c(F)c1,.,.,0,1,.,.
COC(=O)C1=C(C(=O)OC)[C@]2([C@H]3CC=CCN[C@@H](Cc4ccccc4)C(=O)N3Cc3ccccc3)C=C[C@H]1O2,.,54*,-2,2,.,13
C=CCn1c(SCc2c(C)noc2C)nc2cc(C(=O)O)ccc2c1=O,0,-4,-4,12,-6,.
COc1ccc(S(=O)(=O)N(C)C[C@@H]2OCCCC[C@@H](C)Oc3ccc(NS(=O)(=O)c4cccs4)cc3C(=O)N([C@H](C)CO)C[C@@H]2C)cc1,.,67*,2,7,.,15
CCN(c1ccccc1)S(=O)(=O)c1ccc(NC(=O)c2nc(S(C)(=O)=O)ncc2Cl)cc1,-3,58*,.,.,3,61*
COc1ccc(-c2nn(-c3ccccc3)cc2/C=N/NC(=O)c2cccc(S(=O)(=O)Nc3ccccc3Cl)c2)cc1,-1,59*,-7,2,-13,16
CCOc1ccc(-n2c(SCC(=O)Nc3ccc(S(=O)(=O)Nc4nccs4)cc3)nnc2-c2ccc(C(C)(C)C)cc2)cc1,.,.,-11,9,.,.
CCCCCCCCN1CCS(=O)(=O)N(Cc2ccc(OC)cc2)C(C(=O)OC)C1 (stereo not drawn),.,.,-3,-7,.,.
Cc1c(Br)c([N+](=O)[O-])nn1CCCC(=O)N1CCN(c2ccccc2)CC1,0,54*,-1,6,-6,43*
N=c1c(S(=O)(=O)c2ccc(Cl)cc2)cc2c(=O)n3ccccc3nc2n1C1CCCC1,-4,65*,2,2,-11,3
CC(C)[C@H](NC(=O)c1ccc(Cl)c(Cl)c1)C(=O)N1CCC[C@H]1C(=O)NCCc1ccccc1Cl,.,.,8,8,.,.
Cc1cc(S(=O)(=O)c2ccc(Cl)cc2)nc(S(=O)(=O)c2ccc(Cl)cc2)c1C#N,.,69*,10,25,.,72*
CCC(C)c1ccc2oc(-c3ccc(NC(=O)Cn4cnc5c(=O)n(C)c(=O)n(C)c54)cc3)nc2c1 (stereo not drawn),-5,73*,-7,-6,-5,6
COC(=O)[C@@H](c1ccccc1)N(C)S(=O)(=O)c1cccc(S(=O)(=O)N(C)[C@@H](C(=O)OC)c2ccccc2)c1,-4,53*,2,3,-9,32
SMILES,A3A deaminase,FAS-TE inh,NPR1 activator,NPR2 activator,APOBEC3G inh,FAS-TE conf
COc1ccc(C(=O)N/C(=C\c2ccc(Cl)cc2)C(=O)NCCN2CCOCC2)cc1,.,2,-2,-3,.,.
Cc1ccc(S(=O)(=O)N2C[C@H]3[C@H]4C(=O)N(C5CCCCC5)C(=O)[C@H]4CC(=O)[C@H]3[C@@H]2c2ccccc2Cl)cc1,.,62*,-2,0,.,-1
COc1ccc(-c2ccc3c(c2)S(=O)(=O)c2cccc(C(=O)N4CCN(c5c(Cl)cncc5Cl)CC4)c2C3=O)cc1OC,-2,68*,6,12,-3,-2
CC1CCN(S(=O)(=O)c2ccc3c(c2)c(=O)c(C(=O)NCc2cccs2)cn3C)CC1,1,65*,0,-3,0,18
Cc1ccc(-c2c(C(=O)NC3CCCC3)oc(=O)c3ccccc23)cc1,.,.,-16,-8,.,.
CC[C@H](CCC(=O)N(c1ccccc1)c1ccccc1)C1CC1,.,.,-15,-12,.,.
O=C(Nc1ccc(Cc2ccncc2)cc1)c1ccc(Cl)c([N+](=O)[O-])c1,-1,56*,4,-3,-1,63*
O=[N+]([O-])c1ccc(CN2CC(N3CCCC3)CS2(=O)=O)cc1 (stereo not drawn),.,-6,1,4,.,.
O=C(Nc1nc(-c2cccc([N+](=O)[O-])c2)cs1)C(c1ccccc1)c1ccccc1,-1,52*,4,-5,-3,12
FC(F)(F)c1ccc(/C=N/n2c(COc3ccccc3)n[nH]c2=S)cc1,-2,26,-4,-5,36,.
COc1ccc(S(=O)(=O)Nc2ccc3c(c2)C(=O)N([C@H](C)CO)C[C@H](C)[C@@H](CN(C)C(=O)Nc2ccc(C(F)(F)F)cc2)OCCCC[C@H](C)O3)cc1,.,63*,1,1,.,23
COc1ccc(CNC(=O)C[C@H]2C[C@H](C(=O)N3CCCCC3)[C@@]3(CCc4ccccc4)c4[nH]c5ccc(Cl)cc5c4CCN3C2=O)cc1OC,4,69*,-2,-4,3,19
OCC1COC(c2ccccc2)=N1 (stereo not drawn),.,.,1,1,.,.
CCOc1ccc(S(=O)(=O)NCCC(=O)N(CC)CC(=O)Nc2c(F)cccc2F)cc1,-4,-3,-1,-4,-6,.
O=C(COc1cc([N+](=O)[O-])cc2cccnc12)NCCC1=CCCCC1,-2,83*,-10,-5,-1,87*
O=C(NCCc1ccccc1)C1CCN(S(=O)(=O)c2cccs2)CC1,-1,0,7,1,-8,.
CCn1c2ccccc2c2cc(NC(=O)C3CCN(S(=O)(=O)c4cccs4)CC3)ccc21,-5,66*,-3,-7,-4,25
C[C@H](O)[C@@H]1CN2CCc3ccc(-c4ccc5c(c4)OCO5)cc3[C@@H]2C[C@@H]1N(C)C(=O)c1cccc(Cl)c1,.,.,0,-9,.,.
CC#CCN1c2ccccc2[C@]23C[C@@H](C(=O)OC)N(C(=O)OCC)C2=NC(C(=O)OC)=C(C(=O)OC)[C@H]13,-2,-8,-1,-4,-4,.

# Screening data deposited in PubChem by Sanford-Burnham Center for Chemical Genomics.
